Bioassay records (PubChem BioAssay)
Rows were chosen to be rich in hits. Some 2% of all compounds tested hit in one or more screens of this group.
COUP-TFII inh = blocks human COUP-TFII nuclear receptor; actives 0.7% (n = 370,000); HEK293T NGFI-A luciferase reporter, luminescence; AID 686940; inhibition, % at 8.6 µM; P24468;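 active means inhibition above a per-plate cutoff, mean inhibition of test wells between control levels plus 3 SD, cut at about 38% in these data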;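 further: cells cotransfected with COUP-TFII expression vector driving the NGFI-A reporter; 0% = median of COUP-TF2 test wells and 100% = reporter-only cells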
697 NFkB inh = inhibitors of the PMA/ionomycin-induced NF-kB reporter in 697 B cells; 697 B-cell NF-kB luciferase reporter, 16 h; inhibition, % at 4 µM; actives 0.33% (n = 330,000); AID 435022; in the data active means inhibition above about 35%
Jurkat NFkB inh = lowers PMA/ionomycin-induced NF-kB signal in Jurkat cells; PMA/ionomycin-induced NF-kB luciferase reporter, luminescence; inhibition, % at 4 µM; actives 0.53% (n = 330,000); AID 435003; in the data active means inhibition above about 50%
GalR3 antag = human GalR3 antagonism. O60755. HEK293 GalR3-CNG cAMP membrane potential fluorescence; galR3 body fused to GalR1 C-terminus. inhibition, % at 3 µM. actives 0.44% (n = 360,000). AID 651719;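 active means inhibition above the screen-wide average plus 3 SD, cut at about 13% in these data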;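 further: forskolin and galanin both at EC90 stimulate the cells; cAMP rise reported by CNG channel membrane potential dye signal; 0% = forskolin plus galanin with DMSO and 100% = forskolin alone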
Target sequence (O60755 1-299 limits assumed): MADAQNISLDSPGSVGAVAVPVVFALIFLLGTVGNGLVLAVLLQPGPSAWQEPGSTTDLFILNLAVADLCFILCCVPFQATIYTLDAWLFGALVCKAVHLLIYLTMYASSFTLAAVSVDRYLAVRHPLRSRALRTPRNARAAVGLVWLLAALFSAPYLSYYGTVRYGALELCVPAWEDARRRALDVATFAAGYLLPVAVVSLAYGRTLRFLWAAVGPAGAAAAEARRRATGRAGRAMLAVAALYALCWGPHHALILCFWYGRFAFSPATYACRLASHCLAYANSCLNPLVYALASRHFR
Gli-Sufu antag = blocks Gli-Sufu signaling in a luciferase reporter. Sufu-KO-LIGHT fibroblasts, Gli luciferase reporter luminescence. inhibition, % at 5 µM. actives 0.74% (n = 340,000). AID 588413;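 active means inhibition above about 55%, limit read from the data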;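 further: 0% = DMSO-treated cells and 100% = wells with medium but no cells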
Jurkat NFkB conf = inhibitors of the PMA/ionomycin-induced NF-kB reporter in Jurkat cells, retest; shares compounds with Jurkat NFkB inh; Jurkat NF-kB luciferase, 16 h; inhibition, % at 4 µM; actives 27% (n = 2,700);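 active means inhibition reaching about 45% at 4 µM in either replicate, limit read from the data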;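 further: plate controls were PMA/ionomycin stimulated DMSO wells for no effect and unstimulated DMSO wells for full effect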
697 NFkB conf = inhibitors of the PMA/ionomycin-induced NF-kB reporter in 697 B cells, retest. shares compounds with 697 NFkB inh. 697 B-cell NF-kB luciferase, 16 h. inhibition, % at 4 µM. actives 35% (n = 2,000); in the data active means inhibition mostly above about 28%, no sharp cut-off; inactive means mostly below about 22%
The depositor's hits bear a star; i = inactive; · = no result shown.

SMILES | COUP-TFII inh | 697 NFkB inh | Jurkat NFkB inh | GalR3 antag | Gli-Sufu antag | Jurkat NFkB conf | others
COc1ccc(NC(=O)c2ccc(COc3ccccc3OC)o2)cc1OC | 5 | -15 | -11 | -2 | -4 | ·
Cc1ccc(C(=O)Nc2cccc(C(F)(F)F)c2)cc1NC(=O)c1ccno1 | 7 | 60* | 51* | -5 | 20 | 87* | 697 NFkB conf=61*
CC(=O)c1ccc(NC(=O)/C(Cl)=C/c2ccccc2)cc1 | -64 | -35 | -59 | 1 | -42 | ·
CC(=O)c1ccc(N2CCN(c3ccnc4cc(Cl)ccc34)CC2)cc1 | 17 | 42* | 40 | -9 | 43 | · | 697 NFkB conf=1
C=CCN1C(=O)[C@H](CC(=O)N2CCCC2)[C@@]2(C(=O)OCC)CCCC=C12 | 6 | · | · | · | · | ·
CCN(c1cccc(C)c1)S(=O)(=O)c1ccc2c(c1)CCN2C(C)=O | 9 | -21 | 24 | -3 | 5 | ·
O=C(NCCOc1ccccc1F)c1cc([N+](=O)[O-])ccc1N1CCOCC1 | -17 | -8 | 57* | -2 | -6 | 30
COc1ccc(C2CC(c3ccc4ccccc4c3)=NN2C(=O)CNC2CCCCC2)cc1 (stereo not given) | 14 | -8 | 3 | -7 | 27 | ·
Cc1ccc(O)c(NC(=O)c2cc(-c3ccc(F)cc3)on2)c1 | 0 | -66 | 71* | -6 | -1 | -11
N=c1ccn2c(n1)O[C@H]1[C@@H](CO)[C@H](O)O[C@H]12 | 20 | 70* | 53* | · | 37 | 61* | 697 NFkB conf=61*
O=C(NCCNCCO)C1(C(F)(F)F)C/C(=C\CCO)CCCO1 (stereo not given) | 3 | 61* | 54* | -3 | 3 | 83* | 697 NFkB conf=58*
Cc1ccc2nc(NC(=O)c3ccc(Br)o3)sc2c1 | -64 | -277 | -103 | -9 | -76 | · | 697 NFkB conf=-284
O=C(Nc1nc2ccccc2s1)c1ccc(F)cc1 | -28 | -343 | -150 | -9 | -131 | · | 697 NFkB conf=-351
COc1ccc(C(=O)/C(C#N)=N/Nc2ccc([N+](=O)[O-])cc2)cc1 | -14 | 53* | 60* | -1 | 69* | 59* | 697 NFkB conf=11
COc1cc(NC(=O)c2ccccc2)c(C)cc1NC(=O)CSc1nnc(-c2ccco2)n1Cc1ccco1 | 20 | · | · | · | · | ·
O=C(/C=C\Nc1ccc2c(c1)OCO2)c1ccc(Cl)s1 | -25 | -407 | -201 | -1 | -114 | -18 | 697 NFkB conf=-106
COc1ccc(Cl)cc1C(=O)CSc1nnnn1C1CCCC1 | -5 | -1 | -1 | -6 | 2 | ·
CC(C)C[C@H](NC1(C(=O)NCCc2c[nH]c3ccccc23)CCC1)C(=O)NCCCc1ccccc1 | 7 | · | · | · | · | ·
COC(=O)Nc1nc2ccc(C(=O)c3cccs3)cc2[nH]1 | -102 | i | 45 | 9 | 20 | · | 697 NFkB conf=-107
CC1=NNC(=O)/C1=C\c1cn(-c2ccccc2)nc1-c1ccc(Cl)cc1 | 16 | 37* | 95* | 21* | 3 | 46* | 697 NFkB conf=13
Cc1cc(N2CCN(C)CC2)ccc1NC(=O)c1c2c(nc3ccccc13)CCN(Cc1ccccc1)C2 | · | 10 | 77* | · | 49 | 11
CC(C)(C)c1ccc(C(=O)Nc2ccc([N+](=O)[O-])cn2)cc1 | -28 | -96 | -182 | -5 | -75 | -113
COc1ccc(OCc2cccc(C(=O)O)c2)cc1 | -24 | 80* | 88* | 2 | -210 | 88* | 697 NFkB conf=71*
CCc1nnc(NC(=O)c2cccc(C(=O)Nc3nnc(CC)s3)n2)s1 | -8 | · | · | -3 | 85* | ·
CCc1ccc2nc(SCC(=O)Nc3ccccc3N3CCOCC3)c(C#N)cc2c1 | -10 | 6 | 67* | 5 | 8 | 24
SMILES | COUP-TFII inh | 697 NFkB inh | Jurkat NFkB inh | GalR3 antag | Gli-Sufu antag | Jurkat NFkB conf | others
Cc1ccc(Cn2ccsc2=NC(=O)CCl)cc1 | 6 | 94* | 78* | 5 | 48 | 51* | 697 NFkB conf=98*
COc1ccccc1C(=O)N(CCC1CCCN1C)c1nc2ccccc2s1 (stereo not given) | 58* | -316 | -216 | -1 | 4 | 38 | 697 NFkB conf=-288
Cc1ccc(OCc2cc(C(=O)N3CCCC3)no2)cn1 | -27 | -81 | -39 | -1 | -50 | ·
CCN(C)C(=O)CNc1nnnn1-c1ccccc1 | -15 | · | · | · | · | ·
O=C1C(=O)c2ccc(-c3ccccc3)cc2-c2ccccc21 | -14 | 21 | 53* | -6 | -1 | 24
CCc1nnc(NC(=O)CSc2nnc(CNC(=O)c3ccccc3F)n2C)s1 | -3 | 4 | 14 | -10 | -9 | ·
O=C1/C(=C\c2cccs2)Sc2ccc3ccccc3c21 | -33 | -155 | -157 | -6 | 20 | -91
CCCC1CCC2(CC1)CCC2OC(=S)Nc1ccccc1Cl (stereo not given) | -13 | · | · | · | · | ·
Cc1cc(NC(=O)c2ccccc2F)cc(C)c1OCC(=O)N1CCOCC1 | 4 | 15 | 7 | -1 | -7 | ·
Cc1cc(C)cc(C(=O)OCCCN(C)C2CN(Cc3cn(Cc4ccccc4Cl)nn3)S(=O)(=O)C2)c1 (stereo not given) | 23 | · | · | · | · | ·
CC(C)Cn1c(=O)cc(N2CCN(c3cccc(C(F)(F)F)c3)CC2)[nH]c1=O | 21 | · | · | · | · | ·
O=C(CSc1nnc(-c2ccccc2)n1-c1ccc(Cl)cc1)Nc1ccc2cn[nH]c2c1 | -6 | · | · | · | · | ·
O=C(NC(=S)Nc1ccc(Cl)cn1)c1cccs1 | -49 | -324 | -164 | 0 | -1 | -100 | 697 NFkB conf=-167
Cc1ccc(S(=O)(=O)Nc2ccc3c(c2)n(C)c(=O)n3C)cc1 | -55 | 47* | -10 | -5 | 23 | · | 697 NFkB conf=29*
CCOC(=O)/C=C/S(=O)(=O)c1ccc(NC(C)=O)cc1 | -40 | 20 | 53* | -3 | 9 | 38
CCCCCNC(=O)c1ccc2c(=O)n(CC3CCCO3)c(=O)[nH]c2c1 (stereo not given) | -7 | 104* | 99* | -5 | 9 | 44 | 697 NFkB conf=60*
CCOC(=O)[C@@]12CN(C(=O)OC(C)(C)C)CC=C1N(Cc1ccc(OC)cc1)C(=O)[C@H]2CC(=O)NCCC(C)C | -5 | · | · | · | · | ·
CCCCCCCCCn1c2c(c(=N)c3c1CCC3)CCCC2 | · | 58* | 97* | · | 88* | 81* | 697 NFkB conf=-13
CCc1cc2c(=O)c(-c3ccc4c(c3)OCCO4)coc2cc1OC(=O)c1ccco1 | -27 | -360 | -223 | -5 | -121 | -129 | 697 NFkB conf=-407
Cc1ccc(OCCn2cc(C(=S)N3CCCC3)c3ccccc32)cc1C | -48 | i | -58 | 1 | 0 | · | 697 NFkB conf=7
Cc1nn(-c2nc3ccccc3[nH]2)c(N)c1-c1ccccc1 | -29 | -254 | -151 | -4 | -87 | -72 | 697 NFkB conf=-212
COCCn1c(C)cc(C(=O)CSc2nc3ccccc3c(=O)n2Cc2ccco2)c1C | -41 | -276 | -159 | 2 | -99 | 5 | 697 NFkB conf=-103
CCN(CC)C(=O)c1ccc(/C=C/c2c[nH]c3ccccc23)[n+](C)c1 | -15 | 18 | 13 | -2 | 2 | ·
